# aSyn yeast inh = rescues yeast growth from alpha-synuclein toxicity; Yeast expressing alpha-synuclein, growth rescue, BacTiter-Glo, 24 h; AID 652106; Potency, µM (doses to about 46.1 µM), inactives show at the highest dose growth rescue (activation), hits mostly activators; 0.14% of 370,000 active; also: potency is read from the fitted curve at half-maximal effect; % of control where 0% means no effect; nearly all actives have a fitted effect of over 65% in size
#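 Rescue of yeast growth: cells expressing toxic alpha-synuclein, induced in galactose at OD600 0.02, incubated with compound 24 h at 30 C. ATP luminescence quantified growth; inhibitors of toxicity appear as activators.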
# Abeta yeast res = A-beta toxicity reversal in yeast; yeast expressing A-beta42, growth rescue, OD600, 48 h; response scale: 0% DMSO, 100% iron-clioquinol control; Potency, µM (series often up to 46.1 µM), most hits filed as activators; 0.063% of 410,000 active; also: potency is read from the fitted curve at half-maximal effect; nearly all actives have a fitted effect of over 55% in size
#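 Growth rescue measured by 600 nm absorbance after 48 h yeast culture at 30 C with compound. Values normalized between DMSO and an equimolar ferric chloride plus clioquinol control.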
# LDHA block = inhibitors of human lactate dehydrogenase A; P00338; purified LDHA, NADH/diaphorase-resazurin fluorescence; stronger effect = lower value; activity change, % (values are at about 110 or 230 µM); 0.15% of 480,000 active; in the data active = activity change below about -30%; inconclusive = mostly about -25% to -30%;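 also: plate controls were DMSO wells for no effect and wells without enzyme for full effect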
#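 Enzyme activity of human lactate dehydrogenase 5 (2 nM; 0.06 mM NADH, 0.2 mM pyruvate, 5 min, RT) is measured via a resazurin/diaphorase fluorescence readout of residual NADH.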
# IDH1 R132H inh = blocks human mutant IDH1 R132H enzyme; O75874; IDH1-R132H enzyme, NADPH consumption, diaphorase/resazurin fluorescence; Potency, µM (doses to about 76.6 µM), for inactives: top-dose activity change, negative = inhibition, actives largely listed as inhibitors; 0.093% of 390,000 active; also: potency is read from the fitted curve at half-maximal effect; % is scaled to controls: 0 for no effect and ±100 for the full control effect; nearly all actives have a fitted effect of over 65% in size
# Target sequence (O75874 whole entry R132H, stated change not applied): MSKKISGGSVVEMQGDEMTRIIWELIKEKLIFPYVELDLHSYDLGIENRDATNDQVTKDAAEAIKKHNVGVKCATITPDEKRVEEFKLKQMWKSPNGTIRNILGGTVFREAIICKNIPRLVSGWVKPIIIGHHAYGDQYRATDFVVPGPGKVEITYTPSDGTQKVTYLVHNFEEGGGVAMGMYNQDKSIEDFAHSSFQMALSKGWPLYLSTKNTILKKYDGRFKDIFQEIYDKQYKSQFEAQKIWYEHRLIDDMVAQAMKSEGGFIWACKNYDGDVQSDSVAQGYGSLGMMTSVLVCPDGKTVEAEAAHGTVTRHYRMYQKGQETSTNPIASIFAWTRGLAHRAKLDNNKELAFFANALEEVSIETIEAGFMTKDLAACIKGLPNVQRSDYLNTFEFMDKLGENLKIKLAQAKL
#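 IDH1-R132H (0.5 ug/mL dispensed) in pH 7.5 Tris buffer was preincubated 30 min with compound, then given a substrate mix of 0.016 mM NADPH and 2 mM alpha-KG for 80 min at room temperature; remaining NADPH was read by diaphorase/resazurin fluorescence.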
# TDP-43 yeast inh = rescues yeast growth from TDP-43 toxicity | TDP-43 expressing yeast growth rescue, BacTiter-Glo, 24 h | Potency, µM (highest dose often 46.1 µM), for inactives: top-dose growth rescue (activation), hits mostly activators | 1.8% of 410,000 active; also: potency is read from the fitted curve at half-maximal effect; % of control where 0% means no effect; nearly all actives have a fitted effect of over 50% in size
#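 Growth rescue of TDP-43-toxic yeast measured as ATP luminescence (BacTiter-Glo). Cells grown to mid-log in raffinose, induced in galactose at OD600=0.02, exposed to compound 24 hr at 30 deg C.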
# FUS yeast rescue = suppressors of FUS proteinopathy in yeast; S. cerevisiae FUS-expressing, growth rescue, OD600, 24 h; Potency, µM (highest dose often 76.6 µM), most hits filed as activators; 0.24% of 390,000 active; AID 1347120;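 also: potency is read from the fitted curve at half-maximal effect; plate controls were DMSO vehicle for no effect and reference control for full effect; nearly all actives have a fitted effect of over 55% in size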
#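 Yeast FUS proteinopathy model; galactose-induced FUS (2%), starting OD 0.005. Cpds in dilution series, 24hr, 30C, 99% humidity. Abs 600 nm growth. Pos ctrl CP55940 (top 92uM final); neg ctrl DMSO.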
# * = called active by the depositor; i = inactive; ? = inconclusive; · = no result shown; ! = not confirmed by another sample. The list is not random: actives were taken first. Their share in the collection is about 2%. Unless noted, calls follow the shape of the dose curve; as a rule, active = well fitted curve in the direction sought with a large enough effect; inconclusive = small, poorly fitted or top-dose-only effect, or another doubt; inactive = no such curve, though single readings can be large; an effect the other way counts as inactive or inconclusive.
SMILES,aSyn yeast inh,Abeta yeast res,LDHA block,IDH1 R132H inh,TDP-43 yeast inh,FUS yeast rescue
CCOC(=O)c1c(C=O)c(C)n(Cc2ccc(Cl)cc2)c1C,8.6%,i,-6.3,1.3%,35.5µM*,i
O=C(Nc1ccccc1)N1CCN(c2ccccc2)CC1,-1.5%,i,-3.4,0.0%,8.91µM*,i
COc1ccc2c(c1)CC/C2=N\OC(=O)c1ccccc1C,-20.9%,i,-8.1,6.9%,?,i
Cc1nc2c(C(=O)NCCc3ccc(Cl)cc3)cnn2c(C)c1Cc1ccc(F)cc1,·,i,-3.4,-21.6%,20µM*,31.6µM*
CSc1ccccc1C(=O)Nc1ccccc1-c1ccccc1,·,·,8.7,·,·,·
COc1ccc(CC(=O)Nc2nc3c(s2)CCCC3)cc1,·,?,-6.7,19.3%,?,i
Nc1nc(SCc2ccc(Cl)cc2)ns1,-5.0%,?,-2.7,5.2%,15.8µM*,i
Cn1nnnc1SCC(=O)N1N=C(c2cc3ccccc3o2)CC1c1ccco1 (stereo not given),·,·,12.7,·,·,·
COP(=O)(OC)c1nc(-c2ccc(Cl)cc2)oc1NCc1cccnc1,·,·,2.4,·,·,·
Nc1ccc(-c2nc3ncccc3o2)cc1,15.8µM*,?,-1.5,0.0%,13.0%,i
CC(C)c1cccc(C(C)C)c1NC(=O)c1ccccc1Sc1ccccc1C#N,·,·,4.7,·,·,·
Clc1cccc(N2CCN(c3ncnc4c3nc3n4CCCC3)CC2)c1,·,i,5.8,4.0%,15.8µM*,i
COc1ccc(OC)c(NS(=O)(=O)c2ccc(Cl)s2)c1,13.7%,?,-1.5,6.0%,?,i
CC(NC(=O)c1ccc2c(c1)NC(=O)CS2)c1ccc2c(c1)OCCO2 (stereo not given),·,·,-8.2,·,·,·
CCSc1cc(C)nc2ncnn12,-1.9%,i,-4.9,4.8%,9.0%,i
COC(=O)C1CCN(Cc2cc(=O)oc3ccc(O)cc23)CC1,·,·,0.4,·,·,·
Cc1cc(=O)oc2cc(O)ccc12,-7.8%,i,5.1,5.1%,11.7%,i
COc1ccc(N(C(=O)CCC(=O)Nc2cc(C)on2)C(C(=O)NC2CCCC2)c2ccco2)cc1 (stereo not given),-0.8%,i,0.2,-3.6%,14.5%,i
Cc1ccc(C)c(N2CCN(C(=O)C3CCN(c4nnc(-n5c(C)ccc5C)s4)CC3)CC2)c1,·,·,-7.4,·,·,·
COc1ccc(C)cc1-n1nnc(C(=O)Nc2ccc(Br)cc2)c1C,·,·,4.6,·,·,·
CCN1C(=O)[C@H]2[C@@H](c3ccc(C)cc3)N3C(=O)N(c4cccc(Br)c4)C(=O)[C@@]3(Cc3ccccc3)[C@H]2C1=O,-2.2%,i,1.2,-11.2%,-10.3%,35.5µM*
Cc1nc2sc3c(c2c2nc(C(=O)NCc4ccco4)nn12)CC(C)(C)OC3,·,·,7.6,·,·,·
FC(F)(F)c1cccc(NC(=S)NCc2ccccc2)c1,-24.3%,?,-2.3,4.4%,14.1µM*,i
COc1ccc(C(=O)NCCc2csc(-c3ccc(Cl)cc3)n2)c(OC)c1,·,i,0.7,0.8%,20µM*,?
COc1cc([C@@H]2c3cc4c(cc3[C@H](O)C3COC(=O)[C@@H]32)OCO4)cc(OC)c1OC (stereo not given in full),0.2%,·,·,·,·,·
SMILES,aSyn yeast inh,Abeta yeast res,LDHA block,IDH1 R132H inh,TDP-43 yeast inh,FUS yeast rescue
Cc1ccsc1/C=C/C1=Cc2c(sc(NC(=O)CSc3n[nH]c(N)n3)c2C#N)C(C)(C)C1,-0.1%,i,-1.6,-0.4%,-18.7%,25.1µM*
Cc1cc(C)nc(N(C#N)CCOc2ccccc2)n1,?,i,-7.8,-2.2%,12.6µM*,i
COCc1cc(=O)[nH]c(SCCS(=O)(=O)c2ccc(C)cc2)n1,-3.1%,i,-3.9,4.6%,-1.9%,i
Cc1ccc(S(=O)(=O)N(C)C[C@@H]2OCCCC[C@@H](C)Oc3ccc(NS(=O)(=O)c4c(C)noc4C)cc3C(=O)N([C@H](C)CO)C[C@@H]2C)cc1,3.1%,i,-2.7,-20.2%,11.4%,15.8µM*
CCc1ccc(/C=C(/C#N)C(=O)c2c(C)[nH]c3ccccc23)cc1,·,·,-5.0,·,·,·
N/C(=N/OC(=O)c1cccc([N+](=O)[O-])c1)c1cccc([N+](=O)[O-])c1,-8.7%,i,-4.9,0.5%,3.2%,i
CCCn1c(SCC(=O)c2ccc3c(c2)NC(=O)CO3)nc2ccccc21,-0.9%,i,-3.7,5.2%,14.1µM*,i
CCCCCCSc1cc(C)nc2ncnn12,0.9%,i,0.4,-3.9%,25.1µM*,i
Cc1onc(-c2ccccc2)c1-c1ccnn1C(=O)NC(C)C,-11.6%,i,-4.9,2.9%,11.2µM*,i
COc1cccc(C(=O)Nc2cccc(-c3cn4ccsc4n3)c2)c1OC,·,i,-1.5,-17.8%,12.6µM*,i
COc1cccc(C(O)c2nc(-c3cc4ccccc4o3)cs2)c1 (stereo not given),?,i,-1.0,·,20µM*,i
CC1(C(=O)NS(=O)(=O)c2ccccc2Cl)CCN1C(=O)C1(c2ccccc2)CCCC1 (stereo not given),-0.7%,i,-1.6,·,?,i
N/C(=N\OC(=O)c1ccc2ccccc2c1)c1ccncc1,10.2%,i,-1.4,11.2%,12.6µM*,i
CCOc1ccccc1N1CCN(C(=O)c2cc3c(s2)CCC3)CC1,16.8%,i,-0.5,0.8%,18.0%,i
CCOC(=O)CC(=O)CSc1nc2c(cc1C#N)CCCCCC2,-3.5%,i,9.6,9.6%,18.3%,11.2µM*
c1ccc(Oc2ncnc3sccc23)cc1,-0.6%,i,-3.3,0.2%,11.2µM*,i
COc1cccc(NC(=S)NC(Cc2ccccc2)c2ccccc2)c1 (stereo not given),27.2%,?,-5.1,2.6%,11.2µM*,i
Nn1c(SCC(=O)N2c3ccccc3Sc3ccc(Cl)cc32)nnc1-c1cc(-c2ccc(F)cc2)n[nH]1,·,·,·,·,·,14.1µM*
CCCc1cc(-c2nc(N)ncc2-c2csc(C)n2)c(O)cc1OC,1.3%,i,1.5,6.5%,12.6µM*,i
Oc1c(Cl)cc(Cl)c(Cl)c1Sc1c(O)c(Cl)cc(Cl)c1Cl,·,·,-1.6,·,·,·
COc1ccc(C/C(=N\O)c2ccc(OC)cc2)cc1,3.2%,i,-3.6,4.9%,14.1µM*,i
CC(C)OCCCNc1sc(S(=O)(=O)c2ccccc2)nc1S(=O)(=O)c1ccc(Cl)cc1,·,i,-1.9,-8.8%,12.0%,31.6µM*
CN(CC(=O)Nc1ccc(F)cc1)C(=O)c1ccc(-n2cccc2)cc1,·,·,2.7,·,·,·
COc1ccc(N(C(=O)Cc2cccs2)C(C(=O)NC2CCCC2)c2ccncc2)cc1OC (stereo not given),-0.1%,i,5.2,24.8%,2.7%,i
C/C(=N\Nc1nc(C(C)(C)C)cs1)c1ccccc1,-25.6%,i,-1.4,5.5%,22.4µM*,i
